In PubChem BioAssay AID624354 (Sanford-Burnham Center for Chemical Genomics, 2012):
In all, about 360,000 compounds went through this assay and about 3,800 (1.1%) were called active. This is one part of a sample in which actives are shown more often than they occur. Values without a mark were called inactive.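 The calls were made as follows: active = compounds causing at least 50% loss of cell viability in the single-dose screen, relative to plate controls; inactive = the rest.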

Assay: TRAIL-exposed caspase-8 expressing cell killing – NB7+C8 cells, ATPlite luminescence, TRAIL sensitizer project, primary screen (AID 624354)
Settings: at 10 µM, active compounds read high
For `COC(=O)[C@@]12C[C@@H](CC(=O)N3CCCCC3)C(=O)N(Cc3ccc4c(c3)OCO4)C1=CCC(C)(C)C2`, the inhibition (viability loss, TRAIL sensitization) was -12.6%.
With `N#Cc1ccc(C(=O)Nc2nc(-c3cccs3)c(C(=O)C(F)(F)F)s2)cc1` the inhibition (viability loss, TRAIL sensitization) was 53.5% (active).
For `O=C(Nc1nc2ccc([N+](=O)[O-])cc2s1)c1ccncc1`, the inhibition (viability loss, TRAIL sensitization) was 53.2% (active).
Compound `C[C@@H]1CN([C@H](C)CO)C(=O)CCCn2cc(nn2)CO[C@H]1CN(C)S(=O)(=O)c1ccc(Oc2ccccc2)nc1` has an inhibition (viability loss, TRAIL sensitization) of 2.33%.
In the case of `Cc1nc2ccc(N)nc2nc1C`, the inhibition (viability loss, TRAIL sensitization) is reported as 6.29%.
Compound `CCOC(=O)c1c(NC(=O)c2ccc(S(=O)(=O)N(C)CC3CCCO3)cc2)sc2c1CC(C)(C)NC2(C)C` (stereo not drawn) has an inhibition (viability loss, TRAIL sensitization) of 26.5%.
Work on `COc1ccc(C(=O)Nc2ccc(-n3nncc3C(C)(C)C)cc2)cc1` yielded an inhibition (viability loss, TRAIL sensitization) of -20.3%.
`C=CCN(CC=C)S(=O)(=O)c1ccc(C(=O)Nc2nc3c(s2)CCc2ccccc2-3)cc1` gave an inhibition (viability loss, TRAIL sensitization) of 28.5%.
For `Cc1ccc(S(=O)(=O)N(C)CC(=O)N2CCc3ccccc32)cc1`, the inhibition (viability loss, TRAIL sensitization) was -3.97%.
With `Cc1cccc(NC(=O)/C=C/c2ccc3c(c2)OCO3)n1` the inhibition (viability loss, TRAIL sensitization) was 79.8% (active).
Compound `Cc1ccc(/C=N/NC(=O)C2=NNC(c3ccccc3)(c3ccccc3)C2)c(O)c1` has an inhibition (viability loss, TRAIL sensitization) of 20.2%.
Compound `CN(C)c1cccc(NC(=O)c2ccc(-c3ccc(F)c(F)c3)c3ccoc23)c1` has an inhibition (viability loss, TRAIL sensitization) of 20.1%.
`CC(=O)CSc1nnc(CSc2ncccn2)n1C1CCCCC1` gave an inhibition (viability loss, TRAIL sensitization) of -3.63%.
Compound `CC1(C(=O)NS(=O)(=O)c2ccccc2)CCN1C(=O)Cc1ccc(-c2ccccc2)cc1` (stereo not drawn) has an inhibition (viability loss, TRAIL sensitization) of 4.55%.
With `Cc1nc2cc(NC(=O)Nc3cccc(F)c3)ccc2n1C` the inhibition (viability loss, TRAIL sensitization) was 63.6% (active).
Compound `O=C(Nc1cccc2cccnc12)c1ccc2sc([C@H]3C[C@H](O)[C@@H](CO)O3)nc2c1` has an inhibition (viability loss, TRAIL sensitization) of 7.21%.
`Cc1nc2cc(NCc3cccs3)ccc2n1C` gave an inhibition (viability loss, TRAIL sensitization) of 2.96%.
For `COc1ccc(S(=O)(=O)N2CCCC(C(=O)NCCCn3ccnc3)C2)cc1OC` (stereo not drawn), the inhibition (viability loss, TRAIL sensitization) was -12.7%.
For `O=C(O)Cc1ccc(NCc2ccccc2Cl)cc1`, the inhibition (viability loss, TRAIL sensitization) was 8.54%.
With `COC(=O)c1sc(NC(=O)c2ccc(OC)cc2OC)nc1C` the inhibition (viability loss, TRAIL sensitization) was 82.4% (active).
For `COc1cc(C)c(CN2CCN(C(=O)CCC(=O)c3ccc(C)s3)CC2)cc1OC`, the inhibition (viability loss, TRAIL sensitization) was 16.8%.
With `O=C(CN1C(=O)NC2(CCOc3ccccc32)C1=O)Nc1cccc([N+](=O)[O-])c1` (stereo not drawn) the inhibition (viability loss, TRAIL sensitization) was -2.91%.
For `Cc1ccc(S(=O)(=O)N[C@H]2CCC[C@@H]2O)cc1`, the inhibition (viability loss, TRAIL sensitization) was 1.92%.
With `CC(C)CNC(=S)NC(=O)c1ccc(Cl)cc1` the inhibition (viability loss, TRAIL sensitization) was -9.78%.
`O=C(/C=C/Nc1ccc(S(=O)(=O)Nc2cnc3ccccc3n2)cc1)c1cccnc1` gave an inhibition (viability loss, TRAIL sensitization) of -7.32%.
Compound `CN(C)C1=NC[C@H](Cc2ccccc2)N1CCc1ccc(F)cc1` has an inhibition (viability loss, TRAIL sensitization) of 6.59%.
`CC1CN(S(=O)(=O)c2ccccc2)C(C)CN1S(=O)(=O)c1ccccc1` (stereo not drawn) showed an inhibition (viability loss, TRAIL sensitization) of 7.64%.
Compound `COc1cc(C=O)ccc1Oc1nnnn1-c1ccccc1` has an inhibition (viability loss, TRAIL sensitization) of 9.4%.
For `COc1cc(SC)ccc1C(=O)Nc1cc(C)ccn1`, the inhibition (viability loss, TRAIL sensitization) was 67.3% (active).
With `O=C(CN(C(=O)c1csnn1)c1cccc(F)c1)NCc1ccc(F)cc1` the inhibition (viability loss, TRAIL sensitization) was -4.16%.
`Cc1noc(C)c1CSCC(=O)Nc1nc2ccc(Oc3ccccc3)cc2s1` showed an inhibition (viability loss, TRAIL sensitization) of -12.9%.
`CN(CC(=O)Nc1c(Cl)cccc1Cl)C(=O)c1ccncc1` gave an inhibition (viability loss, TRAIL sensitization) of -1.41%.
In the case of `CCCCc1c(-c2ccc(Cl)cc2)ncn1CCc1ccccc1OC`, the inhibition (viability loss, TRAIL sensitization) is reported as 31.8%.
`CCOC(=O)N1CCN(C(=O)C2CCN(S(C)(=O)=O)CC2)CC1` showed an inhibition (viability loss, TRAIL sensitization) of 9.65%.
For `CCOC(=O)/C(=C\c1ccc([N+](=O)[O-])cc1)C(=O)c1cc(C(C)=O)c(Nc2ccccc2)s1`, the inhibition (viability loss, TRAIL sensitization) was 85.2% (active).
Compound `CC1CCc2c(sc3c2C2=NS(=O)(=O)CCN2C=N3)C1` (stereo not drawn) has an inhibition (viability loss, TRAIL sensitization) of -12.9%.
Work on `CCOc1ccc2nc(N3CCCN(C(=O)Nc4ccccc4C)CC3)c(C#N)cc2c1` yielded an inhibition (viability loss, TRAIL sensitization) of 4.35%.
Compound `COc1cc(NC(=O)c2ccc(-c3csc(C)n3)cc2)c(OC)cc1Cl` has an inhibition (viability loss, TRAIL sensitization) of 25.1%.
Work on `CC1(C(=O)O)CCC(C(=O)Nc2ccc(Cl)c(Cl)c2)C1(C)C` (stereo not drawn) yielded an inhibition (viability loss, TRAIL sensitization) of -2.64%.
With `Cc1ccc(S(=O)(=O)NC[C@H]2O[C@@H](n3cnc4c(N)ncnc43)[C@H](O)[C@@H]2O)s1` the inhibition (viability loss, TRAIL sensitization) was -2.79%.
`CCOC(=O)C/C(C)=N\Nc1ccc([N+](=O)[O-])cc1[N+](=O)[O-]` gave an inhibition (viability loss, TRAIL sensitization) of -7.23%.
In the case of `CC[C@H]1CN2CCc3cc(OC)c(OC)cc3[C@@H]2C[C@@H]1C[C@H]1NCCc2cc(OC)c(OC)cc21`, the inhibition (viability loss, TRAIL sensitization) is reported as 53.7% (active).
For `COc1ccc2sc(-c3ccc(S(C)(=O)=O)cc3)c(C#Cc3cncn3C)c2c1`, the inhibition (viability loss, TRAIL sensitization) was 54.7% (active).
`Cn1cncc1C#Cc1c(-c2ccsc2)sc2ccccc12` gave an inhibition (viability loss, TRAIL sensitization) of 0.155%.
Work on `Cc1ccccc1C1CC(c2cccs2)=NN1S(C)(=O)=O` (stereo not drawn) yielded an inhibition (viability loss, TRAIL sensitization) of 1.64%.
For `CSCc1ccc(C(=O)Nc2cc(C)cc(C)c2)cc1`, the inhibition (viability loss, TRAIL sensitization) was 66.6% (active).
In the case of `Cc1cc2cc3c(cc2nc1SCC(=O)Nc1c(C)cccc1C)CCC3`, the inhibition (viability loss, TRAIL sensitization) is reported as 3.78%.
With `O=c1c2cc(-c3ccccc3)sc2nc2n1N=C(c1cccs1)CS2` the inhibition (viability loss, TRAIL sensitization) was 56.6% (active).
Work on `O=C(O)CC(SCC(=O)Nc1ccc(Br)cc1)C(=O)O` (stereo not drawn) yielded an inhibition (viability loss, TRAIL sensitization) of -3.72%.
`O=C(CNC(=O)C(c1ccccc1)c1ccccc1)N/N=C\c1ccc2c(c1)OCO2` showed an inhibition (viability loss, TRAIL sensitization) of 9.36%.
`C/C(=N\OC(=O)c1ccccc1)c1c(C)nc2cc(C)ccn12` showed an inhibition (viability loss, TRAIL sensitization) of -6.57%.
Compound `Cc1cc(C)cc(NC(=O)NCc2ccccn2)c1` has an inhibition (viability loss, TRAIL sensitization) of 7.88%.
Compound `CCc1nc2ccc(C(=O)N3CCN(c4cccc(Cl)c4)CC3)cc2nc1CC` has an inhibition (viability loss, TRAIL sensitization) of 1.3%.
Compound `COc1ccc(N2CCN(C(CNS(=O)(=O)c3ccc(C)cc3)c3ccccc3)CC2)cc1` (stereo not drawn) has an inhibition (viability loss, TRAIL sensitization) of -6.83%.
With `Cc1ccnc(NC(=O)c2ccoc2C)c1` the inhibition (viability loss, TRAIL sensitization) was 11.1%.
With `COc1cccc(/C=N/Nc2cc(C)nc(-c3ccccc3O)n2)c1O` the inhibition (viability loss, TRAIL sensitization) was 56.9% (active).
Work on `Cc1ccc(-c2cc(C(=O)N/N=C/C=C/c3ccccc3)n[nH]2)o1` yielded an inhibition (viability loss, TRAIL sensitization) of 0.486%.
With `Cc1nc(-c2ccc(NC(=O)c3cccs3)cc2)cs1` the inhibition (viability loss, TRAIL sensitization) was 81% (active).
